We go through 18 molecules from PubChem BioAssay AID1053126 (Broad Institute, 2014).

Each structure is given as a SMILES string. Results with a measured potency or affinity are listed apart. Values without a mark were called inactive.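 The calls were made as follows: active = cell killing with a fitted half-effect concentration at or below twice the top valid dose; inconclusive = flat curve with 30 to 70 percent drop, or poor fit; inactive = the rest.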

The test in a line: HEK293T cell cytotoxicity, dose response, cytotoxicity control, ATP luminescence, cherry-pick, set 6 (AID 1053126).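 Also: 0% = neutral control wells and -100% = mitoxantrone 10 µM positive control.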 The note with it: HEK293T viability, CellTiter-Glo ATP luminescence, 72 h; series mostly up to 26 µM; activity change, negative = cytotoxicity: at the top concentration. Background: Cellular ATP, detected with luciferase, serves as a proxy for viable cell number.
Turning to `CCN(CC)c1ccc2cc(C#N)c(=O)oc2c1`, the “activity change, negative = cytotoxicity” value is -1.21%. `O=[N+]([O-])c1cccc(Nc2c3ccccc3nc3ccccc23)c1`: the “activity change, negative = cytotoxicity” value is -22%. Take `COc1ccc(S(=O)(=O)Cc2ccc(C(=O)N3CCN(Cc4ccccc4)CC3)o2)cc1`: the “activity change, negative = cytotoxicity” value is 43.5%. Then `Cc1c(O)ccc2cc(S(=O)(=O)c3ccccc3)c(=O)oc12`, with -10.9%. In the case of `CCOC(=O)c1cc2c(=O)n3ccccc3nc2n(CCCOC)c1=NC(=O)c1ccncc1`, the “activity change, negative = cytotoxicity” value is -4.62%. Next, `CN1c2ccc(Cl)cc2C(=O)NC1C1CC=CCC1` (stereo not drawn): 5.93%; `O=C(NCc1ccc(F)cc1)C1CCCN1C(=O)Nc1cccc(F)c1` (stereo not drawn): 1.02%; `O=c1oc2cc(O)ccc2cc1S(=O)(=O)c1ccccc1`: -5.95%. Take `O=c1[nH]c2ccccc2nc1/C=C/c1ccccc1`: the “activity change, negative = cytotoxicity” value is -14.3%. Next, `Cc1c2c(n3c(nc4ccccc43)c1C#N)N(CCN1CCOCC1)CC2`: -6.36%; `O=C(NNc1cc(N2CCCC2)nc(N2CCCC2)n1)c1ccc([N+](=O)[O-])cc1`: -11.6%. Then `Cc1cccn2c(=O)c3cc(C(=O)NCCN4CCOCC4)c(=N)n(CCc4ccccc4)c3nc12`, with -20.7%; and `Cc1ccc(S(=O)(=O)Nc2ccc(Nc3ccccc3)cc2)cc1`, with -16.6%. Next, `O=C(COC(=O)c1cc(S(=O)(=O)N2CCCCC2)ccc1N1CCOCC1)c1ccccc1Cl`: -13.4%; `CCN1C=C(C(=O)OC)C(c2cccc(OC)c2OC)C(C(=O)OC)=C1`: -2.69%; `O=C(CCc1c[nH]c2ccccc12)OCC(=O)c1ccccc1`: -12.4%. For `CCOc1ccc(S(=O)(=O)Nc2ccc(C(=O)N(CC)CC(=O)NCc3cccs3)cc2)cc1`, the “activity change, negative = cytotoxicity” value is -3.98%. For `Nc1ccc2nc(-c3ccccc3)cnc2c1`, the “activity change, negative = cytotoxicity” value was -5.63%.
